# Article PMC7862700, “An all-to-all approach to the identification of sequence-specific readers for epigenetic DNA modifications on cytosine”
# Tests used:
# Assay in all cases: DAPPL (digital affinity profiling via proximity ligation, sequencing); 10 mM Tris-HCl pH 7.5, 50 mM NaCl, 1 mM DTT, 4% glycerol, room temperature, 30 min; GST-TFs on glutathione beads, 16-mer random dsDNA library, 0.1% formaldehyde crosslink after washing; high values mean tight binding
# FLI1 = target: T1, FLI1 (Homo sapiens, UniProt Q01543 1-452); details: protein: recombinant; tags: N-terminal GST; dsDNA, one strand shown
# T1 sequence: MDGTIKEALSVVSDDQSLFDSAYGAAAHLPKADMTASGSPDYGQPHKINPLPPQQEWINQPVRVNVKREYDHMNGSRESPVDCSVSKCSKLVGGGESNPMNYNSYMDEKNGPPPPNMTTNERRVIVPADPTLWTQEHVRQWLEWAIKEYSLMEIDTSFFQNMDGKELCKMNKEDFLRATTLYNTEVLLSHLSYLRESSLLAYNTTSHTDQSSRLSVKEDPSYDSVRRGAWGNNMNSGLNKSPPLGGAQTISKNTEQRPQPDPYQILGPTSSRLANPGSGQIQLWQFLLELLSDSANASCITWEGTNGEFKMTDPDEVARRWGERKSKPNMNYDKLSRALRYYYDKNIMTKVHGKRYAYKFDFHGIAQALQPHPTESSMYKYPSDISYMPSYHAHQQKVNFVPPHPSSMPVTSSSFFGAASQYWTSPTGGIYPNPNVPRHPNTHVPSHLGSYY
# In short: (§1)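 After expression in yeast as GST fusions, human transcription factors were bound to glutathione beads, DNA-barcoded and mixed with a tag-only sample. The pools were incubated with 200 nmole of a 16-mer random double-stranded DNA library in Tris/NaCl/DTT/glycerol buffer (30 min, room temperature), washed and crosslinked with 0.1% formaldehyde. Proximity ligation with BsaI/T4 ligase ran for 1 h at 37 °C, before PCR amplification and sequencing on an Illumina NextSeq500. Binding signal is a hexamer's read frequency for a factor divided by its frequency for the tag-only sample.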
# ELK1 = target: T2, ELK1 (Homo sapiens, UniProt P19419 1-428); details: protein: recombinant; tags: N-terminal GST; dsDNA, one strand shown
# T2 sequence: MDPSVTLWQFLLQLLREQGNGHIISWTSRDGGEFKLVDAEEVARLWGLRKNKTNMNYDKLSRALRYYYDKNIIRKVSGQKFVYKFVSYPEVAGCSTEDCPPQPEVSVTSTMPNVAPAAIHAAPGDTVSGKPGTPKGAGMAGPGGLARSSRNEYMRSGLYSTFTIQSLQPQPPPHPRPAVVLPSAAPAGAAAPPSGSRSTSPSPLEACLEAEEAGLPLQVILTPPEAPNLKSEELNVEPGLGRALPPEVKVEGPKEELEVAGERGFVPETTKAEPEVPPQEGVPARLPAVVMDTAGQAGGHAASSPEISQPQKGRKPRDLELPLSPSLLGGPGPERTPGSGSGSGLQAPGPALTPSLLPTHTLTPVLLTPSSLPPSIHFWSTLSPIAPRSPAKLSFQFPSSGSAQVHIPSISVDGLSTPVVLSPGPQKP
# In short: as §1
# GABPA = target: T3, GABPA (Homo sapiens, UniProt Q06546 1-454); details: protein: recombinant; tags: N-terminal GST; dsDNA, one strand shown
# T3 sequence: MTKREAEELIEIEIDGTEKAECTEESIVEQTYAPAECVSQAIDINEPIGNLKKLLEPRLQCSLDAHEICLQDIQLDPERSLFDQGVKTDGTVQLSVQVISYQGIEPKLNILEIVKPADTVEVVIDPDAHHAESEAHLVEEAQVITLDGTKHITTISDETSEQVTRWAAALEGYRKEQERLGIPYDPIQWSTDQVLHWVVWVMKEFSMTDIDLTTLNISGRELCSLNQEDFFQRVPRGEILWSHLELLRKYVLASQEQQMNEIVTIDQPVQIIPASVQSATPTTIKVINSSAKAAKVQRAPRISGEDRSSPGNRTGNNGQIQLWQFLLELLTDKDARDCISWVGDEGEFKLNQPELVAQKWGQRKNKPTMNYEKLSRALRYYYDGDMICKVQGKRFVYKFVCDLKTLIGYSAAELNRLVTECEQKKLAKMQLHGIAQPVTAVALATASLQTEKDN
# In short: as §1
# ERG = target: T4, ERG (Homo sapiens, UniProt P11308 1-479); details: protein: recombinant; tags: N-terminal GST; dsDNA, one strand shown
# T4 sequence: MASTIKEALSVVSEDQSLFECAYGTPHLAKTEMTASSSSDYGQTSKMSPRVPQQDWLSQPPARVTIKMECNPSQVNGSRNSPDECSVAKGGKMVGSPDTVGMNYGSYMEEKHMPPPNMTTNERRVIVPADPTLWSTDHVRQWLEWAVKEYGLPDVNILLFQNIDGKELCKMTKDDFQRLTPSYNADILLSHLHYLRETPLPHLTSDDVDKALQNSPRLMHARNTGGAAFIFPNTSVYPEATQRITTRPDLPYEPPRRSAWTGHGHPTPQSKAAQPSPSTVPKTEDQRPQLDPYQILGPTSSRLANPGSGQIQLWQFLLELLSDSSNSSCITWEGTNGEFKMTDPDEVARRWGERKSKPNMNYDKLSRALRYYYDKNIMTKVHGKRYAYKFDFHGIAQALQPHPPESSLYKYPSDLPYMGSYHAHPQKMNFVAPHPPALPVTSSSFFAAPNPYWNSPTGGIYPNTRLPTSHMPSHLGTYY
# In short: as §1
# ELF1 = ELF1 (Homo sapiens, UniProt P32519 1-619); details: protein: recombinant; tags: N-terminal GST; dsDNA, one strand shown
# In short: as §1
# EHF = target: T5, EHF (Homo sapiens, UniProt Q9NZC4 1-300); details: protein: recombinant; tags: N-terminal GST; dsDNA, one strand shown
# T5 sequence: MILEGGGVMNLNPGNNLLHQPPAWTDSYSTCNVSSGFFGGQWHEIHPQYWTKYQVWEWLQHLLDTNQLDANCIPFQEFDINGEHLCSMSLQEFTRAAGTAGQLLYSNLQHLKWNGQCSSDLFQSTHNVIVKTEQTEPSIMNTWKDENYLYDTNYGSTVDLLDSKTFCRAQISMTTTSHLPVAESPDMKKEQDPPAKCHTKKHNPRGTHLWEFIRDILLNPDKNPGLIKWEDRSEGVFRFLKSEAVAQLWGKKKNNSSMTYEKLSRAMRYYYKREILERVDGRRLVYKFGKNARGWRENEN
# In short: as §1
# SPI1 = SPI1 (Homo sapiens, UniProt P17947 1-270); details: protein: recombinant; tags: N-terminal GST; dsDNA, one strand shown
# In short: as §1
# SPIB = SPIB (Homo sapiens, UniProt Q01892 1-262); details: protein: recombinant; tags: N-terminal GST; dsDNA, one strand shown
# In short: as §1
# ELK3 = target: T6, ELK3 (Homo sapiens, UniProt P41970 1-407); details: protein: recombinant; tags: N-terminal GST; dsDNA, one strand shown
# T6 sequence: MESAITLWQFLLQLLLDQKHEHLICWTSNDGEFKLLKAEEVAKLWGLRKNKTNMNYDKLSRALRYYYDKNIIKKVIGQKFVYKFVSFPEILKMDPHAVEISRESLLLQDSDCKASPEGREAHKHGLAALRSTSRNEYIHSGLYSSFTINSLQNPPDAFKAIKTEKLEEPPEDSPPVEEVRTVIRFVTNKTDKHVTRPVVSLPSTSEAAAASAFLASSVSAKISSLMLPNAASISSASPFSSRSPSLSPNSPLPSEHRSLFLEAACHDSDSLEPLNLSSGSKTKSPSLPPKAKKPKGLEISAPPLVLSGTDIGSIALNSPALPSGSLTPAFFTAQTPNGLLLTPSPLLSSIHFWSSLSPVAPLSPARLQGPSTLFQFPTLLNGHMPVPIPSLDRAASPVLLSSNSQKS
# In short: as §1
# FEV = target: T7, FEV (Homo sapiens, UniProt Q99581 1-238); details: protein: recombinant; tags: N-terminal GST; dsDNA, one strand shown
# T7 sequence: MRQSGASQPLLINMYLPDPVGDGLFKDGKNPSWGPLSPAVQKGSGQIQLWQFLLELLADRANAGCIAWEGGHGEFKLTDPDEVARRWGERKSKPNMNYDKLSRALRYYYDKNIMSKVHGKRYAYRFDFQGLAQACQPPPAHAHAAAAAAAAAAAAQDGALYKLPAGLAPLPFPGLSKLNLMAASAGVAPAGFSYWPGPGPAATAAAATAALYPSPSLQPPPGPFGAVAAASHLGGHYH
# In short: as §1
# ETV5 = ETV5 (Homo sapiens, UniProt P41161 1-510); details: protein: recombinant; tags: N-terminal GST; dsDNA, one strand shown
# In short: as §1
# HSF1 = HSF1 (Homo sapiens, UniProt Q00613 1-529); details: protein: recombinant; tags: N-terminal GST; chain copies: 3; dsDNA, one strand shown
# In short: as §1
# SPIC = target: T8, SPIC (Homo sapiens, UniProt Q8N5J4 1-248); details: protein: recombinant; tags: N-terminal GST; dsDNA, one strand shown
# T8 sequence: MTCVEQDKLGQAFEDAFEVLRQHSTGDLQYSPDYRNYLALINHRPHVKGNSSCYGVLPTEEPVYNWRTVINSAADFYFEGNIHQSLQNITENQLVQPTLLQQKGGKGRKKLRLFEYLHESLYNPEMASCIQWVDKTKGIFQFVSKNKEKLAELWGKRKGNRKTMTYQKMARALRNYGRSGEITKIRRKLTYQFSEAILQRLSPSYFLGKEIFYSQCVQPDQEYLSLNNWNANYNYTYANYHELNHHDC
# In short: as §1
# ELF4 = ELF4 (Homo sapiens, UniProt Q99607 1-663); details: protein: recombinant; tags: N-terminal GST; dsDNA, one strand shown
# In short: as §1
# ELK4 = target: T9, ELK4 (Homo sapiens, UniProt P28324-2 1-405); details: protein: recombinant; tags: N-terminal GST; dsDNA, one strand shown
# T9 sequence: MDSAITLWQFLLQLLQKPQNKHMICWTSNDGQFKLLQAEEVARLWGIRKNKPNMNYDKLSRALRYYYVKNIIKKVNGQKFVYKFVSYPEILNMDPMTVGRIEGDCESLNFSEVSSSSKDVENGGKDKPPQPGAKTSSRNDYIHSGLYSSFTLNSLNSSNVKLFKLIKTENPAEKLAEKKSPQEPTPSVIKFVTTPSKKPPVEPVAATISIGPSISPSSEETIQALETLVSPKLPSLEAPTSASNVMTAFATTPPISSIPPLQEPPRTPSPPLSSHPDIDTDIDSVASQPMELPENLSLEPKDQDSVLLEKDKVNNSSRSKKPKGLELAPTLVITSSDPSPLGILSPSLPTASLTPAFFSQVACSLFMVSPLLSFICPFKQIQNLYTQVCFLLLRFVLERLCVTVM
# In short: as §1
# ETV2 = target: T10, ETV2 (Homo sapiens, UniProt O00321 1-342); details: protein: recombinant; tags: N-terminal GST; dsDNA, one strand shown
# T10 sequence: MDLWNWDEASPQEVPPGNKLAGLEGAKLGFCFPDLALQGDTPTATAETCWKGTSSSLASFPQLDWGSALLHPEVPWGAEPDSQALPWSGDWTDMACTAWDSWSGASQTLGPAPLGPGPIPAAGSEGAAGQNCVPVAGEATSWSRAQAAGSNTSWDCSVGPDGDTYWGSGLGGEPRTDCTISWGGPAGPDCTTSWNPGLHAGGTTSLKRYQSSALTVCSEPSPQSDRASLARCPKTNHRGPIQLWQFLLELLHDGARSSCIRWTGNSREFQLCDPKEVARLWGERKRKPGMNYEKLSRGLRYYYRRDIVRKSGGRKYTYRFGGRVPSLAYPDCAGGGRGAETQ
# In short: as §1
# ELF3 = target: T11, ELF3 (Homo sapiens, UniProt P78545 1-371); details: protein: recombinant; tags: N-terminal GST; dsDNA, one strand shown
# T11 sequence: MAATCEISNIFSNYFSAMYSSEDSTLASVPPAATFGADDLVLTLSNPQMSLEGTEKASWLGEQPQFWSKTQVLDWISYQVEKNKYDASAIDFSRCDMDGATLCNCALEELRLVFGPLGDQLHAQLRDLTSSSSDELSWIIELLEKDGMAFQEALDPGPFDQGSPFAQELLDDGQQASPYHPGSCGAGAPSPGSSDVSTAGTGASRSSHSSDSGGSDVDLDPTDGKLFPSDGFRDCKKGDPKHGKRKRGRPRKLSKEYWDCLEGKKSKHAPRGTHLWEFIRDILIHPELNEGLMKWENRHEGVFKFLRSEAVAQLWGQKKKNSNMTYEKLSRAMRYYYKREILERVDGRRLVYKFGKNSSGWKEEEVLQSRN
# In short: as §1
# CRX = CRX (Homo sapiens, UniProt O43186 1-299); details: protein: recombinant; tags: N-terminal GST; dsDNA, one strand shown
# In short: as §1
# ETV1 = ETV1 (Homo sapiens, UniProt P50549 1-477); details: protein: recombinant; tags: N-terminal GST; dsDNA, one strand shown
# In short: as §1
# Chain of SPIB (Q01892 whole entry): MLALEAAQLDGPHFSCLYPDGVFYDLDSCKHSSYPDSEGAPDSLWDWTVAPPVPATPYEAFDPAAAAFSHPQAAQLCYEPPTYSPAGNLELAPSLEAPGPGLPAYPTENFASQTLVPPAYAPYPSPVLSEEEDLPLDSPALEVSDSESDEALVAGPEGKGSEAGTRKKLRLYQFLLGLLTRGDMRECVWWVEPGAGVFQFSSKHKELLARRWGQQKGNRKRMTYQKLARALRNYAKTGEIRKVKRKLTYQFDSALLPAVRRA
# Chain of ETV1 (P50549 whole entry): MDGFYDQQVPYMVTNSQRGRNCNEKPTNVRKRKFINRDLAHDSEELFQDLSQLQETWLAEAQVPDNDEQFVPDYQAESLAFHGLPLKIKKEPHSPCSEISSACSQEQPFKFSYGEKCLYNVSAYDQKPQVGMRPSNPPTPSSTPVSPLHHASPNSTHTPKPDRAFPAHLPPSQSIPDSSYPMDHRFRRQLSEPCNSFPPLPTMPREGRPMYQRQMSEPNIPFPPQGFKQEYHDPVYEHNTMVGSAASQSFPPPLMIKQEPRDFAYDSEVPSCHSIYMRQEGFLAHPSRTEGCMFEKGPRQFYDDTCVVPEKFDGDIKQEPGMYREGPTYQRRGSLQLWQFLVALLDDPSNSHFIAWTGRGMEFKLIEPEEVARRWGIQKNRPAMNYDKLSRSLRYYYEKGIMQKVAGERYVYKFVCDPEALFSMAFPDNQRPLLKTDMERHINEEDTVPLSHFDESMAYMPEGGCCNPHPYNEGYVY
# Chain of HSF1 (Q00613 whole entry): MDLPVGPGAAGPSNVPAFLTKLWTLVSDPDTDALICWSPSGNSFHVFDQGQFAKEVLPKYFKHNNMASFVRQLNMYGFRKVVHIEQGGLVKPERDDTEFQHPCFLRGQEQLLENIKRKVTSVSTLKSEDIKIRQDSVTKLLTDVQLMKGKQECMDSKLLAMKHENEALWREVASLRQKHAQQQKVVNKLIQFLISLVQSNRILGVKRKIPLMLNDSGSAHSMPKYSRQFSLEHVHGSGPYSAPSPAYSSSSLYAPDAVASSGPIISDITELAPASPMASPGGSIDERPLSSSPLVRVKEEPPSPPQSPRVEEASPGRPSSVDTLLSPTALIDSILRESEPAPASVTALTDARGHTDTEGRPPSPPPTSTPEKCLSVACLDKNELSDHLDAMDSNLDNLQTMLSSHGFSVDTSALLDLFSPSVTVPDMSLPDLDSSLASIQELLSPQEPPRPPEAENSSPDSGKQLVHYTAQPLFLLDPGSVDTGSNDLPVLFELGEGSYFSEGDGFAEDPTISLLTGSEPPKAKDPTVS
# Chain of ETV5 (P41161 whole entry): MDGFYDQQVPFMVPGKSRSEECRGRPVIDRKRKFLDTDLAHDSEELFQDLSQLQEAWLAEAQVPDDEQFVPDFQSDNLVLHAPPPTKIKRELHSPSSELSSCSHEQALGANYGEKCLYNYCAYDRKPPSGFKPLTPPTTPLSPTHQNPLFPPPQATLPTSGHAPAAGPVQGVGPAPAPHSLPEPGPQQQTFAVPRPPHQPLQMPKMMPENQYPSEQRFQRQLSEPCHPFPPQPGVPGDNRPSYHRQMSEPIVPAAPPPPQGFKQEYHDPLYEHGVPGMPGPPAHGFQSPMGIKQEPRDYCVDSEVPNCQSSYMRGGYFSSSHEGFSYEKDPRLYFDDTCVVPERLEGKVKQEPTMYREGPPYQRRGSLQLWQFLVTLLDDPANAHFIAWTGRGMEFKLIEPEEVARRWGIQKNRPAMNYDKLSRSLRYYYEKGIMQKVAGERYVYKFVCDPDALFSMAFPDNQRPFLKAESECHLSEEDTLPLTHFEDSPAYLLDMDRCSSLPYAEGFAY
# Chain of ELF1 (P32519 whole entry): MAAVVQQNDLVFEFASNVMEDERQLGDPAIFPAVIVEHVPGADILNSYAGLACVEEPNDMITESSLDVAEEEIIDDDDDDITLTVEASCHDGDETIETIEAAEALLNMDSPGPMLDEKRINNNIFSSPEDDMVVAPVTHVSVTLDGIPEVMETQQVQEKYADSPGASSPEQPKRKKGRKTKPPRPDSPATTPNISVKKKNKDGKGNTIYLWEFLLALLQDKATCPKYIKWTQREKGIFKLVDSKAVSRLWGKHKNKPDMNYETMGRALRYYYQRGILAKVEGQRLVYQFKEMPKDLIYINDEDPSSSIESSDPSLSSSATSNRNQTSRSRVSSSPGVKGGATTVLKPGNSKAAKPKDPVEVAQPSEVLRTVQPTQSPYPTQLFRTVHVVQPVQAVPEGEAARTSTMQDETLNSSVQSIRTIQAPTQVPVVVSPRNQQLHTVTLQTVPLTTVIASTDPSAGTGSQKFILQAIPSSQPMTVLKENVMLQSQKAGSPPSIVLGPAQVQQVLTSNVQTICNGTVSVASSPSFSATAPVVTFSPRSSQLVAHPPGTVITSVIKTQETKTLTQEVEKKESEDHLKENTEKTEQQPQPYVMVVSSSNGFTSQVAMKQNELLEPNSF
# Chain of ELF4 (Q99607 whole entry): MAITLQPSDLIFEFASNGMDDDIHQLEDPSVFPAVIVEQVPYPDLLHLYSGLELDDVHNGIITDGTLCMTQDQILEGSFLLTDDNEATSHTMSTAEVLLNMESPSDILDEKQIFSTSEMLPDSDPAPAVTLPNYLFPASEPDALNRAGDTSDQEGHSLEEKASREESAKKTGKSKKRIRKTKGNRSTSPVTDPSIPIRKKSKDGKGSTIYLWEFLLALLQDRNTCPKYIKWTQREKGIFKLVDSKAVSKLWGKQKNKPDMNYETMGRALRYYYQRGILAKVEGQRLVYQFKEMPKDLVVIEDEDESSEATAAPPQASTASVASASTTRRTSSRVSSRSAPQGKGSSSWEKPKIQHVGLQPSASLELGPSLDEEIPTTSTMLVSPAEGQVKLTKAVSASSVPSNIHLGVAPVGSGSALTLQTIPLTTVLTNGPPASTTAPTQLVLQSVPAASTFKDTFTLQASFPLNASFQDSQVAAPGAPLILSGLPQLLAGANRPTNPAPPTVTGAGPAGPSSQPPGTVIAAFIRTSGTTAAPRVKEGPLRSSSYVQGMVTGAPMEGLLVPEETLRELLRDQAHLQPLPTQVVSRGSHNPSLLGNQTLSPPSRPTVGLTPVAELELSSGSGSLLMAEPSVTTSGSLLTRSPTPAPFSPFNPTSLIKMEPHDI
# Chain of CRX (O43186 whole entry): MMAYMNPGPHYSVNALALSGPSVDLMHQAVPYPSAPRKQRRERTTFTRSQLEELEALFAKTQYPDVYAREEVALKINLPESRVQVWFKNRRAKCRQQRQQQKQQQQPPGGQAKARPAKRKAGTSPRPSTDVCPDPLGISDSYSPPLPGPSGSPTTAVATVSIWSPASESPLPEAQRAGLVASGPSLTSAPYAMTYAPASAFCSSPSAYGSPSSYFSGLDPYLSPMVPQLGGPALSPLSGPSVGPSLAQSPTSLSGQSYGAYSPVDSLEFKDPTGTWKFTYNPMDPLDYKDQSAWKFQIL
sequence,measurement,setting,value
CTACGG,binding signal,FLI1,"1.19 fold enrichment (6-mer frequency, TF over GST control)"
same,binding signal,ELK1,"1.27 fold enrichment (6-mer frequency, TF over GST control)"
same,binding signal,GABPA,"1.22 fold enrichment (6-mer frequency, TF over GST control)"
same,binding signal,ERG,"1.21 fold enrichment (6-mer frequency, TF over GST control)"
same,binding signal,ELF1,"1.29 fold enrichment (6-mer frequency, TF over GST control)"
same,binding signal,EHF,"1.31 fold enrichment (6-mer frequency, TF over GST control)"
same,binding signal,SPI1,"1.24 fold enrichment (6-mer frequency, TF over GST control)"
same,binding signal,SPIB,"1.28 fold enrichment (6-mer frequency, TF over GST control)"
same,binding signal,ELK3,"1.24 fold enrichment (6-mer frequency, TF over GST control)"
same,binding signal,FEV,"1.28 fold enrichment (6-mer frequency, TF over GST control)"
same,binding signal,ETV5,"1.21 fold enrichment (6-mer frequency, TF over GST control)"
same,binding signal,HSF1,"1.03 fold enrichment (6-mer frequency, TF over GST control)"
same,binding signal,SPIC,"1.08 fold enrichment (6-mer frequency, TF over GST control)"
same,binding signal,ELF4,"1.22 fold enrichment (6-mer frequency, TF over GST control)"
same,binding signal,ELK4,"1.37 fold enrichment (6-mer frequency, TF over GST control)"
same,binding signal,ETV2,"1.29 fold enrichment (6-mer frequency, TF over GST control)"
same,binding signal,ELF3,"1.38 fold enrichment (6-mer frequency, TF over GST control)"
same,binding signal,CRX,"1.08 fold enrichment (6-mer frequency, TF over GST control)"
same,binding signal,ETV1,"1.34 fold enrichment (6-mer frequency, TF over GST control)"
